Assay results reported in PubChem BioAssay AID2242 (National Center for Advancing Translational Sciences (NCATS), 2010).
The whole screen tested about 200,000 compounds, of which about 720 (0.36%) were called active. Not shown: some 8% with an inconclusive outcome. Calls follow the shape of the dose curve; as a rule, active = well fitted activation curve with a large enough effect; inconclusive = small, poorly fitted or top-dose-only effect, or effect the other way, or another doubt; inactive = flat fitted curve, though single readings scatter. Some of the results follow.

Target: Lysosomal alpha-glucosidase (Homo sapiens) (UniProt P10253)
Assay: qHTS Assay for Activators of Human alpha-Glucosidase as a Potential Chaperone Treatment of Pompe Disease; also: nearly all actives have a fitted effect of over 80% in size
Conditions: purified enzyme, 4-MU-alpha-glucoside fluorescence, 20 min; series mostly up to 76.9 µM
Procedure, shortened: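 Fluorogenic assay, 4 nM enzyme, 400 uM 4-methylumbelliferyl-[…], pH 5.0 citrate/phosphate buffer with 0.005% Tween-20, compounds up to 77 uM, 20 min at room temperature. NaOH/glycine stop, Ex 365/Em 440 nm; AC50 from Hill fits.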
Potency is read from the fitted curve at half-maximal effect.

Potency, active:
COc1ccc(C2C3=C(CCCC3=O)Nc3nc(-c4cc(OC)c(OC)c(OC)c4)nn32)cc1OC (centres undefined) 35.5 µM
COc1ccc2cc3cc(C(=O)NCc4cccnc4)oc3nc2c1 31.6 µM
CC(=O)Oc1ccc2c(C)c(CC(C)O)c(=O)oc2c1 (centres undefined) 39.8 µM
Cc1ccc(-n2c(=O)c(C#N)cc3c(=O)n4cccc(C)c4nc32)cc1 10 µM
CCN1CCn2c3c(c4cc(Cl)ccc42)CCCC31 (centres undefined) 31.6 µM
CCCCc1cc(=O)oc2c(CN3CCCC3)c(O)c(Cl)cc12 31.6 µM
Cc1cc(C)n(-c2nc3ccccc3[nH]c2=O)n1 39.8 µM
COc1ccc2cc3cc(C(=O)NCc4ccco4)oc3nc2c1 31.6 µM
Cc1ccc(-c2cc(C(=O)O)c3sc(N4CCCCC4)nc3n2)cc1 28.2 µM
CCCCCn1c(N)c(C#N)c2nc3ccccc3nc21 35.5 µM
CCCCN1C=C(C(=O)OC)C(c2ccccc2Cl)C(C(=O)OC)=C1 22.4 µM
CCN(c1ccccc1)S(=O)(=O)c1cc(C(=O)Oc2ccc3c(C)cc(=O)oc3c2)ccc1C 28.2 µM
O=C1NC(c2ccco2)Nc2sc3c(c21)CCN(Cc1ccccc1)C3 (centres undefined) 35.5 µM
Cc1ccc(Cc2c(C)c(C#N)c3[nH]c4ccccc4n3c2=O)cc1 35.5 µM
CCS(=O)(=O)Nc1ccc(C2=NN(C(C)=O)C(c3cccs3)C2)cc1 (centres undefined) 35.5 µM
N#C/C(=C(/O)CCCl)c1ccccn1 39.8 µM
COc1ccc(-c2cn3cccnc3n2)cc1F 28.2 µM
Cn1c(C(=O)NCC2CCCO2)cc2c(=O)n3ccccc3nc21 (centres undefined) 31.6 µM
CCCNC(=O)c1c(N)n(-c2cccc(OC)c2)c2nc3ccccc3nc12 35.5 µM
COC(=O)C1=CN(CCCN2CCCC2=O)C=C(C(=O)OC)C1c1cccs1 39.8 µM
CCCOc1ccccc1C1C(C(=O)OC)=CN(C(C)C)C=C1C(=O)OC 39.8 µM
COC(=O)C1=CN(CC2CCCO2)C=C(C(=O)OC)C1c1ccccc1C(F)(F)F (centres undefined) 25.1 µM
Nc1ccc(-c2nc3ccc(C(=O)O)cc3s2)cc1 35.5 µM
O=C(Cc1cc(=O)oc2cc(O)ccc12)NCC1CCC(C(=O)O)CC1 (centres undefined) 35.5 µM
CCOc1ccccc1C1C(C(=O)OC)=CN(C)C=C1C(=O)OC 35.5 µM
CCC(N=c1cc(-c2ccc(OC)cc2)oc2ccc(C)cc12)C(=O)O (centres undefined) 31.6 µM
COC(=O)c1ccc2c(=O)n(CCCCCC(=O)NCc3ccccn3)c(=O)[nH]c2c1 31.6 µM
Cc1c(C)c2cc(Cl)c(O)c(CN(C)C)c2oc1=O 39.8 µM
c1ccc(CCNc2ccnc3cc4ccccc4cc23)cc1 22.4 µM
